Bioassay records (PubChem)
Most compounds without a hit are left out; they make up all but 5.4% or so of the library.
ALR H2O2 inh: blocks human ALR sulfhydryl oxidase activity | purified ALR, DTT oxidation, H2O2 HRP-luminol luminescence | P55789 | AID 485317 | actives 3.8% (n = 290,000) | inhibition, % (concentration not given with the values);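 active = mean replicate inhibition above about 79%, with every replicate also reaching it, limit read from the data; inconclusive = only one of the two criteria met; inactive = mean below limit and not every replicate reaching it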
Target sequence (P55789 whole entry, looked up): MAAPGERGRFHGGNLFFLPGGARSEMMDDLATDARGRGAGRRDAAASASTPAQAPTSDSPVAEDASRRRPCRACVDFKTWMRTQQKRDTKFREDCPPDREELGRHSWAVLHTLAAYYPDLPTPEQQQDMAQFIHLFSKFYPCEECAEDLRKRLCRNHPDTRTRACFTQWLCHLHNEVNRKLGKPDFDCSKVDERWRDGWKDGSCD
GASC-1 inh: inhibitors of human GASC-1 (JMJD2C) demethylase. Q9H3R0. GST-JMJD2C(1-420) H3K9me3 demethylation, DELFIA europium. inhibition, % at 2.35 µM. actives 0.069% (n = 330,000);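 active = more than half of a compound's replicate wells show inhibition beyond 50%, single wells judged on their own value; inconclusive = some, but no more than half, of replicates pass 50% inhibition; inactive = no replicate passes 50% inhibition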;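 also: signal counts dimethyl H3K9 product captured on neutravidin plate; 0% = median of DMSO wells and 100% = 0.3 times that DMSO median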
Target sequence (Q9H3R0 1-420 limits assumed): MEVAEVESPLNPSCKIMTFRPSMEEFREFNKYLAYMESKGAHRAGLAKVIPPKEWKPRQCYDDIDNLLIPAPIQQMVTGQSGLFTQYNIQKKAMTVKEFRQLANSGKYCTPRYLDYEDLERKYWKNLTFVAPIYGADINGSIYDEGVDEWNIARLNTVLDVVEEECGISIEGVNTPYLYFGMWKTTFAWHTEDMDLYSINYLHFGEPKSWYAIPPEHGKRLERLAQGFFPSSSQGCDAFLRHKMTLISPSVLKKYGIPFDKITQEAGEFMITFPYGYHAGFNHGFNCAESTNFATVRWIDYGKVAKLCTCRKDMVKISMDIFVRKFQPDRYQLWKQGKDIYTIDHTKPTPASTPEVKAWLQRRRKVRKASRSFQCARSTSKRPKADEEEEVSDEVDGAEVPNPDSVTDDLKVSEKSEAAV
SMARCA2 activ: activators of SMARCA2 function; AID 652017; MG213 cells, MMTV-luciferase reporter, dexamethasone, overnight; actives 1% (n = 370,000); activation, % at 9.1 µM; in the data active = activation above about 7.8%;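 also: 0% = vehicle wells and 100% = reference activator wells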
MIN6 prolif: induces beta-cell replication in MIN6 cells. actives 0.29% (n = 330,000). MIN6 cells proliferation, ATPlite luminescence, 48 h; cells starved in 0.2% serum; 100% = growth in 10% serum. proliferation, % at 10 µM. AID 2380;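 active = compounds whose signal lies at least 3.5 SD above the mean of all wells on their plate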;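 also: 0% = DMSO-treated cells in low-serum medium and 100% = 10% serum control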
PfM18AAP inh-1: PfM18AAP enzyme inhibition; recombinant PfM18AAP, H-Glu-NHMec fluorogenic cleavage; inhibition, % at 7.35 µM; actives 1.2% (n = 290,000);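 active = inhibition above the campaign mean inhibition over all tested compounds plus 3 SD, cut at about 28% in these data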;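 also: 0% = plate median of test compound wells and 100% = 2 mM ZnCl2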
Exocytosis inh: lytic granule exocytosis inhibition. inhibition, % at 10 µM. actives 0.66% (n = 360,000). TALL-104 LAMP-1 surface exposure, flow cytometry; cells stimulated with thapsigargin and PMA;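 active = inhibition above about 55%, limit read from the data; inconclusive = no clear call, values can overlap the other calls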
PfM18AAP inh-2: PfM18AAP inhibition, confirmation; shares compounds with PfM18AAP inh-1; recombinant PfM18AAP, H-Glu-NHMec fluorogenic cleavage; inhibition, % at 7.35 µM; actives 28% (n = 2,400);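 active = mean inhibition over replicate wells above the hit cutoff set for the earlier primary screen, cut at about 29% in these data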;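 also: 0% = median of test compound wells and 100% = 2 mM ZnCl2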
CTSL1 confirm: counter-screen for PFM18AAP inhibitors: confirmation of human cathepsin L inhibitors | shares compounds with PfM18AAP inh-1 | purified cathepsin L1, Z-Leu-Arg-MCA fluorescence | inhibition, % at 5.96 µM | 2,400 tested, under 10 active | AID 2178;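 active = average inhibition across replicates above the hit cutoff set in the earlier primary screen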;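 also: 0% = median of test compound wells and 100% = Z-Phe-Ala-diazomethylketone 1 µM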
* = called active by the depositor; i = inactive; ? = inconclusive; . = no result shown.

SMILES	ALR H2O2 inh	GASC-1 inh	SMARCA2 activ	MIN6 prolif	PfM18AAP inh-1	Exocytosis inh	PfM18AAP inh-2	CTSL1 confirm
COc1ccc(/C=C2\SC(=O)N(CC(=O)NN3CCN(C)CC3)C2=O)cc1OC	-10	6	-2	0	37*	-2	-53	4
COc1cc(/C=N/Nc2ccc([N+](=O)[O-])cn2)cc(OC)c1O	100*	-4	-1	3	38*	-5	-10	0
COc1ccc(NC(=O)CSc2nnc(C3CC3)n2C)cc1	4	16	-2	3	-3	-2	.	.
Cc1cc(C)nc(SCC(=O)c2cc3ccccc3oc2=O)n1	93*	6	0	3	40*	0	-8	2
Cc1cccc(C(=O)NNC(=O)c2ccco2)c1O	31	-13	0	-1	32*	0	10	-1
Cc1cc(O)cc(=O)n1-c1cc(Cl)cc(Cl)c1	.	.	-3	.	.	.	.	.
O=C1C2Sc3[nH]c(=O)sc3C(c3ccccc3)C2C(=O)N1c1ccc(Cl)cc1 (configuration not stated)	13	1	3	-2	36*	-1	-15	-4
N=c1c(S(=O)(=O)c2ccccc2)cc2c(=O)n3ccccc3nc2n1CCCN1CCOCC1	0	-7	-1	-3	34*	4	-30	-4
COc1ccc(/C=N/Nc2ccc([N+](=O)[O-])cc2)cc1O	95*	i	2	2	48*	37	10	7
COC(=O)C1=C(O)/C(=C\c2ccc(O)c(OC)c2)N=C1C	99*	-19	1	2	55*	2	-30	-3
Cc1cccc2sc(NNC(=O)c3ccc(S(=O)(=O)N4CC(C)CC(C)C4)cc3)nc12 (configuration not stated)	0	7	-5	-7	32*	3	-29	0
Oc1ccc(/C=N/n2c(-c3ccco3)csc2=Nc2cccnc2)c(O)c1	30	10	-3	-3	12	-1	.	.
O=C(CN1CCN(S(=O)(=O)c2ccc(Br)cc2)CC1)c1ccc(O)c(O)c1	96*	-2	-2	-2	72*	-9	40*	-1
CN(CCO)c1ccc2c(c1)Oc1ccccc1CN(Cc1cn(Cc3ccc(C(F)(F)F)cc3)nn1)S2(=O)=O	.	.	-3	.	.	.	.	.
O=C(CN1C(=O)/C(=C/c2ccco2)SC1=S)NC1CCS(=O)(=O)C1 (configuration not stated)	-2	27	1	-1	39*	-1	-19	5
COc1ccc(-c2cc(C(=O)N/N=C/C(C)=C\c3ccco3)[nH]n2)cc1	.	.	-4	.	.	.	.	.
Cc1nn(-c2ccc(F)cc2)c2nc(N)c(C#N)c(-c3ccc(O)c(O)c3)c12	-3	-28	-2	-7	69*	5	48*	-1
O=C(NNC(=O)c1cc(O)c(O)c(O)c1)NC1CCCCC1	72	11	1	-5	46*	-5	11	-3
CCn1c(SCC(=O)Nc2ccccc2-c2ccccc2)nnc1-c1cnccn1	.	.	5	.	.	.	.	.
N#C/C(=C\c1ccccc1)C(=O)N(c1ccccn1)C1CCCCC1	50	-3	-2	-2	-1	6	.	.
CCOC(=O)CC[C@@]1(C(=O)OCC)C[C@@H](CC(=O)N2CCSCC2)C(=O)N2CCCC=C21	.	.	-2	.	.	.	.	.
CCCc1cc(=O)n(-c2nc3ccccc3s2)[nH]1	0	-3	4	-6	4	-3	.	.
CC(C)C[C@H]1CN(CCCC[C@@H]2CNC(=O)C(=O)N2CC2CCCCC2)C(=O)C(=O)N1CCc1ccccc1	.	.	2	.	.	-5	.	.
O=C(CSc1nnc(-c2ccccc2)n1-c1ccc(Cl)cc1)c1ccc(F)cc1	.	.	-3	.	.	.	.	.
COc1ccc(/C(C)=N\Nc2nc(-c3ccccc3)cc(=O)[nH]2)cc1	-1	5	-3	0	40*	-2	-31	5
SMILES	ALR H2O2 inh	GASC-1 inh	SMARCA2 activ	MIN6 prolif	PfM18AAP inh-1	Exocytosis inh	PfM18AAP inh-2	CTSL1 confirm
Cc1ccc(-c2nc(CS(=O)(=O)CC(=O)NC3CC3)c(C)o2)cc1	-2	-3	0	-4	0	2	.	.
O=c1cc(-c2ccccc2)oc2ccc3ccccc3c12	.	.	2	.	.	2	.	.
O=C(CCCOc1ccccc1)N1CCN(c2ccccn2)CC1	-7	-1	2	-3	-3	5	.	.
CC(=O)c1cc(NC(=O)c2ccccc2)c(=O)oc1C	5	-34	0	4	0	-3	.	.
Cc1cc(NS(=O)(=O)c2ccccc2)cc(Cl)c1O	99*	-7	-2	-5	67*	-1	-56	-5
CCNC1=C(Cl)C(=O)c2ccccc2C1=O	-39	-9	4	-5	8	-2	.	.
CN=c1scc(C)n1/N=C/c1ccc(O)c(O)c1O	100*	-1	-5	-5	47*	-6	22	-5
NC(=S)NNC(=O)Nc1ccc(Cl)c(Cl)c1	94*	-1	-2	2	35*	6	14	2
O[C@@H](Cc1ccccc1)[C@@H](/C=C/c1ccccc1)NCCc1ccccc1	.	.	-3	.	.	.	.	.
Cc1cc(N/N=C/c2ccc(O)cc2O)nc(-n2nc(C)cc2C)n1	.	38	1	.	51*	0	33*	1
CCOC(=O)C1=C(C)NC(=S)NC1c1ccco1 (configuration not stated)	.	0	-1	-2	35*	-5	-28	7
CC12CC(NC(=O)N1c1cccc(C(=O)Nc3ncn[nH]3)c1)c1ccccc1O2 (configuration not stated)	-1	2	0	-2	43*	0	50*	-7
O=[N+]([O-])c1ccc(N/N=C/c2cn(Cc3ccc(F)cc3)c3ccccc23)nc1	.	-5	-2	.	40*	0	-35	-1
O=C1C[C@@H](c2ccccc2)N=C2N(CC3CC3)C/C(=C/c3ccccc3)N12	.	.	-3	.	.	.	.	.
CCNC(=O)c1cccc(S(=O)(=O)N2CCCCCC2)c1	.	5	1	0	36*	-4	-36	0
C[C@]12Cc3ccccc3C1CC1=N[C@@H](c3ccc(C(F)(F)F)cc3)O[C@@]13C[C@@H]2C(=O)N3C1CCN(Cc2ccccc2)CC1 (some centres not stated)	.	.	-2	.	.	.	.	.
O=C(Nc1ccccc1C(F)(F)F)OCCCN1CCC2(CCC(c3ccccc3)CC2)C1=O (configuration not stated)	.	.	-6	.	.	.	.	.
c1ccc2c(c1)NCC1CCCN21 (configuration not stated)	38	-12	-2	-5	37*	-7	-70	-4
COc1ccc(NC(=O)Nc2nnc([C@@H]3C[C@H](O)[C@@H](CO)O3)s2)cc1	.	.	0	.	.	2	.	.
COc1ccc(-c2n[nH]c(=S)n2-c2ccc(C)cc2C)cc1	46	7	-1	-3	2	5	.	.
COc1cc(/C=N/Nc2ccc(C(=O)O)cc2)ccc1O	99*	10	1	1	50*	1	22	3
N=C1S/C(=C\c2ccc(-c3ccccc3C(=O)O)o2)C(=O)N1c1ccc2c(c1)OCO2	.	7	3	.	4	19	.	.
